From PubChem BioAssay (EPA / NIEHS)
Inconclusive results are not listed. Calls of active or inactive are those of the source. Rule for the calls, unless noted: active = hit-call score of the fitted dose curve at least 0.9, where 1 is the maximum; inconclusive = response in the unintended direction; inactive = score below 0.9.

Experiments:
[1] = ATG_TAL_CIS: Attagene CIS-FACTORIAL HepG2 Assay for human TAL Basal Promoter (AID 2282966; active = hit-call score of the fitted dose curve at least 0.9, where 1 is the maximum; inactive = score below 0.9;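 note: background control endpoint measuring basal TAL promoter reporter mRNA not a specific factor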); settings: HepG2 Attagene cis-factorial TAL promoter reporter; actives raise or lower the signal
Outline: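 HepG2 cells were transiently transfected with promoter-driven multiplexed reporter units and dosed for 24 h. Reporter mRNA was measured by RT-PCR with capillary electrophoresis fluorescence; bidirectional fits used DMSO as baseline, serving as a background control.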

[2] = ATG_TGFb_CIS: Attagene CIS-FACTORIAL HepG2 Assay for human Transforming Growth Factor (TGF) (AID 2282967; active = hit-call score of the fitted dose curve at least 0.9, where 1 is the maximum; inactive = score below 0.9); settings: HepG2 Attagene CIS TGFb reporter, mRNA transcription; actives raise or lower the signal
Outline: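 Transient MRTU transfection of HepG2 (FuGene 6). Dose 24 h. TriZol RNA, oligo(dT) RT, PCR, 6-FAM primer extension, HpaI cut, CE. Bidirectional fit, DMSO = baseline.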

[3] = ATG_VDRE_CIS: Attagene CIS-FACTORIAL HepG2 Assay for human Vitamin D Receptor Element (VDRE) (AID 2282968; active = hit-call score of the fitted dose curve at least 0.9, where 1 is the maximum; inactive = score below 0.9); settings: HepG2 VDRE cis-reporter transcription, actives raise or lower the signal
Outline: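 Transiently transfected HepG2 cells carrying cis-regulated reporter transcription units were exposed for 24 h. Reporter mRNA was measured by RT-PCR with fluorescent labelling and capillary electrophoresis, and fitted in both directions against DMSO.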

[4] = molecular target: X-box-binding protein 1 (Homo sapiens) (UniProt P17861); assay: ATG_Xbp1_CIS: Attagene CIS-FACTORIAL HepG2 Assay for human X-box Binding Protein 1 (XBP1) (AID 2282972; active = hit-call score of the fitted dose curve at least 0.9, where 1 is the maximum; inactive = score below 0.9); settings: HepG2 XBP1 cis-element reporter, Attagene multiplex; actives raise or lower the signal
Outline: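 HepG2 cells transiently transfected with multiple cis-element reporter units report endogenous TF activity; 24 h exposure, then reporter mRNA measured by RT-PCR, 6-FAM labelling, HpaI digestion and capillary electrophoresis. Bidirectional fitting versus DMSO.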

[5] = molecular target: Oxysterols receptor LXR-beta (Homo sapiens) (UniProt P55055); assay: ATG_LXRb_TRANS: Attagene TRANS-FACTORIAL HepG2 Assay for human Liver X Receptor beta (LXRb) (AID 2282981); settings: HepG2 Attagene TRANS GAL4-LXRb reporter, mRNA
Outline: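 HepG2 cells transiently transfected with GAL4-UAS reporter units for chimeric NR-Gal4 proteins, dosed for 24 h. Reporter transcripts measured by RT-PCR and capillary electrophoresis; gain-of-signal fitting relative to DMSO.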

[6] = ATG_M_06_TRANS: Attagene TRANS-FACTORIAL HepG2 Assay for M06 Transcription Factor (Internal Marker) (AID 2282983); settings: HepG2 Attagene TRANS M06 internal marker reporter;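 note: reporter transcript level by RT-PCR then capillary electrophoresis fluorescence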
Outline: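 HepG2 cells transiently transfected with multiplexed GAL4-UAS reporter transcription units; after 24 h compound exposure, reporter mRNA measured by RT-PCR, FAM-labelled primer extension, HpaI digestion and capillary electrophoresis. Gain-of-signal fitted versus DMSO baseline; background control readout.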

[7] = molecular target: Nuclear receptor subfamily 4 group A member 2 (Homo sapiens) (UniProt P43354); assay: ATG_NURR1_TRANS: Attagene TRANS-FACTORIAL HepG2 Assay for human Nuclear Receptor Related Protein 1 (NURR1) (AID 2282985); settings: HepG2 Attagene TRANS reporter, mRNA readout
Outline: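 HepG2 cells transiently transfected with NURR1-Gal4 chimera and GAL4-UAS reporter units; after 24 hr compound exposure, reporter mRNA quantified by RT-PCR and capillary electrophoresis; gain of signal fitted against DMSO.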

[8] = molecular target: Transcriptional activator Myb (Homo sapiens) (UniProt P10242); assay: ATG_Myb_CIS: Attagene CIS-FACTORIAL HepG2 Assay for human Myeloblastosis (Myb) Proto-Oncogene Transcription Factor (AID 2282986; active = hit-call score of the fitted dose curve at least 0.9, where 1 is the maximum; inactive = score below 0.9); settings: HepG2 Attagene CIS-FACTORIAL Myb reporter transcription; actives raise or lower the signal
Outline: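 After 24 h of compound dosing, total RNA from transfected HepG2 cells is reverse-transcribed and the reporter sequences amplified, labeled and separated by capillary electrophoresis. Values come from bidirectional fitting against DMSO.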

[9] = molecular target: Oxysterols receptor LXR-alpha (Homo sapiens) (UniProt Q13133); assay: ATG_LXRa_TRANS: Attagene TRANS-FACTORIAL HepG2 Assay for human Liver X Receptor alpha (LXRa) (AID 2282980); settings: HepG2 Attagene TRANS reporter, LXRa transactivation
Outline: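 HepG2 cells were transiently transfected with multiplexed reporter units driven by chimeric LXRa–GAL4 fusion proteins, then dosed for 24 h. Reporter mRNA was quantified by RT-PCR, fluorescent labelling and capillary electrophoresis; gain of signal fitted against DMSO baseline.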

[10] = ATG_M_32_TRANS: Attagene TRANS-FACTORIAL HepG2 Assay for M32 Transcription Factor (Internal Marker) (AID 2282984); settings: HepG2 Attagene TRANS M32 internal marker reporter
Outline: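 HepG2 cells transiently transfected with GAL4-UAS reporter units, dosed for 24 hours. Reporter mRNA quantified by RT-PCR, 6-FAM labelling, HpaI digestion and capillary electrophoresis; internal-marker signal fitted upward relative to DMSO.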

[11] = ATG_Hpa5_TRANS: Attagene TRANS-FACTORIAL HepG2 Assay for human GAL4-Hpa5 Hepatocyte Transcription Factor Basal Promoter (AID 2282975); settings: HepG2 Attagene GAL4-Hpa5 transcription reporter;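 note: hits are increases in reporter mRNA over DMSO baseline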
Outline: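 Basal-promoter GAL4 background control within the HepG2 trans-factorial panel of transiently transfected reporter units. Reporter mRNA is measured 24 h after dosing by RT-PCR and capillary electrophoresis, fitted for gain of signal versus DMSO.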

[12] = ATG_GAL4_TRANS: Attagene TRANS-FACTORIAL HepG2 Assay for GAL4 (Internal Marker) (AID 2282976); settings: HepG2 Attagene TRANS GAL4 internal marker reporter
Outline: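 HepG2 cells transiently transfected with multiplexed GAL4-UAS reporter constructs were dosed for 24 h. Reporter mRNA was measured by RT-PCR, 6-FAM primer extension, HpaI digestion and capillary electrophoresis, and gain of signal was fitted relative to DMSO.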

[13] = molecular target: Nuclear receptor subfamily 1 group I member 3 (Homo sapiens) (UniProt Q14994); assay: ATG_CAR_TRANS: Attagene TRANS-FACTORIAL HepG2 Assay for human Constitutive Androstane Receptor (CAR) (AID 2282969); settings: HepG2 Attagene TRANS-FACTORIAL CAR reporter;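 note: activators raise reporter mRNA above DMSO so AC50 marks induction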
Outline: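 HepG2 cells transiently transfected with GAL4-UAS reporter units; TRANS format reads activity of exogenous chimeric NR-Gal4 protein. After 24 h dosing, reporter mRNA quantified by RT-PCR, 6-FAM labelling and capillary electrophoresis; gain of signal fitted against DMSO.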

[14] = molecular target: Glucocorticoid receptor (Homo sapiens) (UniProt P04150); assay: ATG_GR_TRANS: Attagene TRANS-FACTORIAL HepG2 Assay for human Glucocorticoid Receptor (GR) (AID 2282978); settings: HepG2 Attagene TRANS GR reporter, mRNA transcription;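 note: activators score as hits since higher reporter transcript over DMSO is fitted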
Outline: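 After 24 h incubation with test chemical, transfected HepG2 cells were lysed for RNA; reporter cDNA was amplified, FAM-labelled, HpaI-digested and sized on a capillary analyser. Signal gain relative to DMSO was scored.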

[15] = molecular target: Steroid hormone receptor ERR1 (Homo sapiens) (UniProt P11474); assay: ATG_ERRa_TRANS: Attagene TRANS-FACTORIAL HepG2 Assay for human Estrogen-Related Receptor alpha (ERRa) (AID 2282971); settings: HepG2 Attagene TRANS reporter, ERRa transactivation
Outline: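 HepG2 cells transiently transfected with multiplexed GAL4-UAS reporter units reading chimeric ERRa-Gal4 activity; 24 h compound exposure. Reporter mRNA measured by RT-PCR, 6-FAM labelling, HpaI digest and capillary electrophoresis; gain of signal fitted versus DMSO baseline.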

[16] = molecular target: Estrogen-related receptor gamma (Homo sapiens) (UniProt P62508); assay: ATG_ERRg_TRANS: Attagene TRANS-FACTORIAL HepG2 Assay for human Estrogen-Related Receptor gamma (ERRg) (AID 2282977); settings: HepG2 Attagene TRANS reporter, ERRg transactivation;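 note: hits increase reporter signal over DMSO so potencies reflect activators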
Outline: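 HepG2 cells transiently transfected with multiplexed GAL4-UAS reporter units driven by chimeric NR-Gal4 proteins; 24 h exposure. Reporter mRNA quantified by RT-PCR, fluorescent labelling, HpaI digestion and capillary electrophoresis; gain of signal vs DMSO.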

Measured: outcome

Oxysterols receptor LXR-beta (Homo sapiens), sequence (P55055 whole entry, looked up, the tested form may be a part): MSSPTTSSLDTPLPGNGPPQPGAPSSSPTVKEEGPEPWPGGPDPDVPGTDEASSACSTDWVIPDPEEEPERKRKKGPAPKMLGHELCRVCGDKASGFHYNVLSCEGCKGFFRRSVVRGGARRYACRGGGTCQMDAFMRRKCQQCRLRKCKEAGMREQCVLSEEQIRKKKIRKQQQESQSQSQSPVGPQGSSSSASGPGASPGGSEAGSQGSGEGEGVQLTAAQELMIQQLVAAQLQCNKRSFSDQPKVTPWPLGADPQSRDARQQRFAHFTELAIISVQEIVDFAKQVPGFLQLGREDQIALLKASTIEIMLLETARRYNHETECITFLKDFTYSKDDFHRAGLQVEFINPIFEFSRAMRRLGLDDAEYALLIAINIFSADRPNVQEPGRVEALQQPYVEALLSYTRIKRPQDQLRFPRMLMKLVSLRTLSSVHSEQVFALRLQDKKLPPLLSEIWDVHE
Estrogen-related receptor gamma (Homo sapiens), sequence (P62508 whole entry, looked up, the tested form may be a part): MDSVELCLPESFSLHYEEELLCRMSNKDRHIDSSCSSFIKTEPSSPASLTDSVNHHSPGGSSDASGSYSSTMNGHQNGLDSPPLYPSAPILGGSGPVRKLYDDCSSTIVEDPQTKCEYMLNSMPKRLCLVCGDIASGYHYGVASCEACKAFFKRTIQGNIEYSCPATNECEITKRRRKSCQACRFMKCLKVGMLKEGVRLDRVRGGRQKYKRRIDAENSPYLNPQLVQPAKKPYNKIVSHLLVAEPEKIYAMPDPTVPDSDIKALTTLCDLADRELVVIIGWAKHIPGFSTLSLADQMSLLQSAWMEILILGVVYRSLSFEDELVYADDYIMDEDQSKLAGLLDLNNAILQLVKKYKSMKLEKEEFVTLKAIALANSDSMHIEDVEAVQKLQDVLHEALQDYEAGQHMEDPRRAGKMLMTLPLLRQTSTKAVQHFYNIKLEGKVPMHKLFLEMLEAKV
Oxysterols receptor LXR-alpha (Homo sapiens), sequence (Q13133 whole entry, looked up, the tested form may be a part): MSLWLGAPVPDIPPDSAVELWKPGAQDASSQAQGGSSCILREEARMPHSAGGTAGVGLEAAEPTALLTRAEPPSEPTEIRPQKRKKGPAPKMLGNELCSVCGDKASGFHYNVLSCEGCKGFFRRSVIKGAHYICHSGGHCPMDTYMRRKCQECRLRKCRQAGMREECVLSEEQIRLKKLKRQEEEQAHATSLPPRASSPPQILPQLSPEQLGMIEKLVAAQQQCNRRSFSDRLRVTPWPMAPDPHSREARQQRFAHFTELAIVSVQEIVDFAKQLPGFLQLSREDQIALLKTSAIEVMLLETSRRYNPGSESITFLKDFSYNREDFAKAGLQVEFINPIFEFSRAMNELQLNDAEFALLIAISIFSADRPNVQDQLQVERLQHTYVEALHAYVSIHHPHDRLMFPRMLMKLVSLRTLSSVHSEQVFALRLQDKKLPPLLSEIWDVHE
Steroid hormone receptor ERR1 (Homo sapiens), sequence (P11474 whole entry, looked up, the tested form may be a part): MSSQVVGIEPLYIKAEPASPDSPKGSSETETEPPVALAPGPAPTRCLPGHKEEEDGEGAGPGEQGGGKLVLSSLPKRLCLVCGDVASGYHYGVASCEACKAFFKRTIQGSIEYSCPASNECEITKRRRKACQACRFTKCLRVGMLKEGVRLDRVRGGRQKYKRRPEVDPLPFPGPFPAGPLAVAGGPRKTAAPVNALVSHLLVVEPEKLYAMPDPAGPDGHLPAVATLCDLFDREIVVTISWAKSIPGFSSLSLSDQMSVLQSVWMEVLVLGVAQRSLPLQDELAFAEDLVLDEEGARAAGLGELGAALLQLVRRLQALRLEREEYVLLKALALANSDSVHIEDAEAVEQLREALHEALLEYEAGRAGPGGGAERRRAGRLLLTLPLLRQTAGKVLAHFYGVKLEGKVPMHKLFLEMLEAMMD
Glucocorticoid receptor (Homo sapiens), sequence (P04150 whole entry, looked up): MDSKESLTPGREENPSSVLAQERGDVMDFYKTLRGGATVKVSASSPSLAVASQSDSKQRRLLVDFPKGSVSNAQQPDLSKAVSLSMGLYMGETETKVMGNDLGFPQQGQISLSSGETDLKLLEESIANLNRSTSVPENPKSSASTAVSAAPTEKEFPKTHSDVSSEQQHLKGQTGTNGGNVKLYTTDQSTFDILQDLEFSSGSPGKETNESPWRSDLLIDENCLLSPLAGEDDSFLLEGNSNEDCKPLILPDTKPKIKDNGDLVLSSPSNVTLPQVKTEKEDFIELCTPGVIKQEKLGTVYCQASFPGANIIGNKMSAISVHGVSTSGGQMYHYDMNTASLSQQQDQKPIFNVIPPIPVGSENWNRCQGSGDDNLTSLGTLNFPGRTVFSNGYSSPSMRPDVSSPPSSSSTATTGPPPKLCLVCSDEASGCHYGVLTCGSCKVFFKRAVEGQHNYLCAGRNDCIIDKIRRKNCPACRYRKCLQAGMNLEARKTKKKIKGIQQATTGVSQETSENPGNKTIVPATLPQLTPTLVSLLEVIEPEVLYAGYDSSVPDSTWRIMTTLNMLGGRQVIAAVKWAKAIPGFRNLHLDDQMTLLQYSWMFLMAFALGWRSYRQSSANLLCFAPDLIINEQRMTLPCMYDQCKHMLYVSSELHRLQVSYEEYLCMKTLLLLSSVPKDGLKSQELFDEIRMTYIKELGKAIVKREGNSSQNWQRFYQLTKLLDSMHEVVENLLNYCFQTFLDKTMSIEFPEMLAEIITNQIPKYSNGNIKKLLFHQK
Transcriptional activator Myb (Homo sapiens), sequence (P10242 whole entry, looked up): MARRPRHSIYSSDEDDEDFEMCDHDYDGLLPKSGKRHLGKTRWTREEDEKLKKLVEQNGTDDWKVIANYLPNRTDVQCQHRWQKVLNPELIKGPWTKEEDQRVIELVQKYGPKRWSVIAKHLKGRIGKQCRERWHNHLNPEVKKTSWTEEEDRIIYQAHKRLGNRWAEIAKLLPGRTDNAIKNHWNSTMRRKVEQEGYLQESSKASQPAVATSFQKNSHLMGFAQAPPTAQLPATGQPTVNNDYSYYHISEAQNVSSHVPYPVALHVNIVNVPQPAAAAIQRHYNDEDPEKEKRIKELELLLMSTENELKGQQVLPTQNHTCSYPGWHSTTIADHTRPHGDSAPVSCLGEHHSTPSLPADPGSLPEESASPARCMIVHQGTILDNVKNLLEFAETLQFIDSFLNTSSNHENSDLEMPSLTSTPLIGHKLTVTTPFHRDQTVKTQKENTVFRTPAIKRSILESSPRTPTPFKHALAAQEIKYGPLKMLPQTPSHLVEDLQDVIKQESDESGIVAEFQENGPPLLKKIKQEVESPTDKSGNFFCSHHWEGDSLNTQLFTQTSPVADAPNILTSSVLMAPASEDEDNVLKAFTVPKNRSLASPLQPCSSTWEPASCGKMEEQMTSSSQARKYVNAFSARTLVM
X-box-binding protein 1 (Homo sapiens), sequence (P17861 whole entry, looked up): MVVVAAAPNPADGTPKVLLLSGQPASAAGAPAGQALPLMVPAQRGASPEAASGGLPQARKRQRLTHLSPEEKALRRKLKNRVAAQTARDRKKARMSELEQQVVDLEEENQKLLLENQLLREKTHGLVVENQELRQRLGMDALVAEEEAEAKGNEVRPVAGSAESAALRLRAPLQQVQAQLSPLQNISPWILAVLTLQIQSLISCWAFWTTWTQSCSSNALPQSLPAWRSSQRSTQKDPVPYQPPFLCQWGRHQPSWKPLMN
Nuclear receptor subfamily 4 group A member 2 (Homo sapiens), sequence (P43354 whole entry, looked up, the tested form may be a part): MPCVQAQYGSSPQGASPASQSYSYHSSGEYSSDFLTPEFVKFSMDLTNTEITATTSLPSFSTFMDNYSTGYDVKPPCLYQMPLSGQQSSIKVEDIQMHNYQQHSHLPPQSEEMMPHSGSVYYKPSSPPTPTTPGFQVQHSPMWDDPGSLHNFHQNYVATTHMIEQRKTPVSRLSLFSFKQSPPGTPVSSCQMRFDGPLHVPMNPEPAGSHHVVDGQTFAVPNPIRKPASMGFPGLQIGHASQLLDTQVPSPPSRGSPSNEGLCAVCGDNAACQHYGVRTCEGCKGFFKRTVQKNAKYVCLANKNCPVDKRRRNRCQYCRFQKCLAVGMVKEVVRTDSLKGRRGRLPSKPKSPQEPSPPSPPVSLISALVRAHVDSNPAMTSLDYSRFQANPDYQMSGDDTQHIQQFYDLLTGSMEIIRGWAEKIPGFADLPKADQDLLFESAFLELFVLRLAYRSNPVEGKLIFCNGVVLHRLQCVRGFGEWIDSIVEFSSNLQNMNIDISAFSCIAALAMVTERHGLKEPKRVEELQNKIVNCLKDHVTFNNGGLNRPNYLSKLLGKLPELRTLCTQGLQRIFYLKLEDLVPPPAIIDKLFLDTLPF
Nuclear receptor subfamily 1 group I member 3 (Homo sapiens), sequence (Q14994 whole entry, looked up, the tested form may be a part): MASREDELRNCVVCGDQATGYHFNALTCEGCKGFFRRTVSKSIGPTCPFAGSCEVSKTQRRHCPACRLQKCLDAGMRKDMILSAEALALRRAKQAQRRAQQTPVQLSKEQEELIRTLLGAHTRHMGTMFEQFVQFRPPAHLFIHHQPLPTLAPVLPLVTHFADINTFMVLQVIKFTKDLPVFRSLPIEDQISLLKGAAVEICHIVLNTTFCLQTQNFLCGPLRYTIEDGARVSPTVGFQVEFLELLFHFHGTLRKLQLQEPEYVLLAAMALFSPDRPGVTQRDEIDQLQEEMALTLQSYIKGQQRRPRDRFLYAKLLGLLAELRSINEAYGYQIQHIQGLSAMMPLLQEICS

CSc1nnc(C(C)(C)C)c(=O)n1N
inactive: [1] | [2] | [3] | [4] | [5] | [6] | [7] | [8]

S=C1NCCN1
inactive: [1] | [2] | [3] | [4] | [9] | [5] | [6] | [10] | [7] | [8]

CN(C)[C@@H]1C(=O)C(C(N)=O)=C(O)[C@@]2(O)C(=O)C3=C(O)c4c(O)cccc4[C@@](C)(O)[C@H]3[C@H](O)[C@@H]12
inactive: [1] | [2] | [4] | [11] | [12] | [9] | [5] | [6] | [10] | [7] | [8]

CCOC(=O)CC(SP(=O)(OC)OC)C(=O)OCC (stereo unspecified)
inactive: [1] | [2] | [13] | [4] | [11] | [14] | [9] | [5] | [8]

CCC(=NOC/C=C/Cl)C1=C(O)CC(C2CCOCC2)CC1=O (stereo unspecified)
inactive: [1] | [2] | [3] | [15] | [4] | [11] | [16] | [14] | [9] | [5] | [10] | [8]

CCOP(=S)(OCC)SCCSCC
inactive: [1] | [2] | [13] | [4] | [11] | [5] | [6] | [8]

CN(C)C(=O)Nc1cccc(C(F)(F)F)c1
inactive: [1] | [2] | [3] | [4] | [5] | [10] | [8]

CCOP(=S)(OCC)Oc1ccc2c(C)c(Cl)c(=O)oc2c1
inactive: [1] | [2] | [13] | [15] | [4] | [16] | [14] | [9] | [6] | [10] | [7] | [8]

CCOC(=O)COc1cc(-c2nn(C)c(OC(F)F)c2Cl)c(F)cc1Cl
inactive: [1] | [2] | [3] | [15] | [4] | [11] | [16] | [14] | [9] | [5] | [6] | [10] | [7] | [8]
